# Laboratory results published in PubChem BioAssay (NCI).
# This is part of a sample that, as a whole, favours compounds with a hit. Of some 83,000 tested, about 20% had one in any assay.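 Values shown are percent growth following 48 h exposure of cells in 96-well plates to a single concentration of compound; below 10 was considered active.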 Unmarked numbers belong to inactive results. Activity calls are given as the source filed them.
# What was measured:
# Assay in all cases: NCI-60 one-dose screen, 48 h (100 = growth as untreated, 0 = no growth, -100 = all killed)
# Conditions in all cases: 10 µM unless noted
# NCI-H23 lung = test system: NCI-H23 lung
# NCI-H226 lung = test system: NCI-H226 lung
# NCI-H322M lung = test system: NCI-H322M lung
# HOP-62 NSCLC = test system: HOP-62 NSCLC
# NCI-H460 lung = test system: NCI-H460 lung
# HOP-92 NSCLC = test system: HOP-92 NSCLC
# NCI-H522 lung = test system: NCI-H522 lung
# A549/ATCC NSCLC = test system: A549/ATCC NSCLC
# 786-0 renal = test system: 786-0 renal
# COLO 205 colon = test system: COLO 205 colon
Compound,growth (NCI-H23 lung),growth (NCI-H226 lung),growth (NCI-H322M lung),growth (HOP-62 NSCLC),growth (NCI-H460 lung),growth (HOP-92 NSCLC),growth (NCI-H522 lung),growth (A549/ATCC NSCLC),growth (786-0 renal),growth (COLO 205 colon)
Cc1ccc(S(=O)(=O)NC(CCC(=O)Nc2ccc(Cl)cc2)C(=O)Nc2ccc(Cl)cc2)cc1 (stereo not given),38.8%,57.9%,40%,14.5%,7.89% (active),-20.4% (active),-29.7% (active),27.6%,16.9%,52.7%
C=CCn1c(SCC(=O)Nc2ccc(/C(C)=N\O)cc2)nnc1-c1cc(-c2ccccc2)nc2ccccc12,38.9%,65.4%,69.2%,67.9%,52.1%,99.5%,41.6%,43.9%,45.2%,64.2%
Nc1nc(N)c2cc(CNc3ccc(Cl)c(Cl)c3)ccc2n1,42.8%,45.2%,29.5%,43.1%,-48.8% (active),-5.15% (active),13.4%,17.7%,9.65% (active),-79.7% (active)
COc1ccc(-c2[nH]nc(N)c2-c2cc(OC)c(OC)c(OC)c2)cc1,17.4%,68.3%,7.95% (active),22%,7.6% (active),31.3%,-32% (active),19.3%,24%,-61.6% (active)
CCc1ccc2c(c1)N(CCO)C1=C(C(=O)OC1)C2c1cccc(Br)c1 (stereo not given),40.9%,39.5%,38.9%,31%,11.2%,75.6%,-26.3% (active),29.2%,34.4%,5.9% (active)
O=C(c1ccccc1)N(CCCCl)C(=O)N(CCCCl)C(=O)c1ccccc1,83.1%,94.9%,92.9%,86.7%,108%,70.1%,88.1%,87.7%,94.6%,102%
CCCc1n(Cc2ccc3ccccc3c2)c2ccccc2[n+]1Cc1ccc2ccccc2c1,-12.9% (active),-4.44% (active),4.72% (active),-55.4% (active),-76.1% (active),-48.1% (active),-60.2% (active),-19.4% (active),-85.2% (active),-77% (active)
Nc1nc(N)c2c(n1)NC(c1sc(Cl)nc1Cl)CC(c1ccccc1)=N2 (stereo not given),76.4%,73.6%,101%,41.9%,26.8%,48.7%,9.11% (active),43.1%,62%,46.7%
C#CC[C@@H]1C[C@]2(C)[C@H]3CC[C@@H]4[C@H]5C(C(=C)C)CC[C@]5(C(=O)NCCN(CCN)CCN)CC[C@@]4(C)[C@]3(C)CC[C@H]2C(C)(C)[C@H]1OC(C)=O (stereo not given in full),77.3%,65.9%,71.4%,83.3%,81.8%,66.3%,61.7%,53.4%,90.3%,69.3%
CC[C@H](Nc1nc(C)nc(N)c1C#N)c1nc2cccc(NCc3ccc(C(=O)NO)cc3)c2c(=O)n1-c1ccccc1,-17.5% (active),-3.97% (active),24.5%,10.1%,2.36% (active),-1.54% (active),-36.4% (active),-31% (active),5.71% (active),0.926% (active)
CNCc1cccc2c1OCCOCCOCCC(C)S(=O)(=O)c1ccc(cc1)-c1cnc(N)c(n1)C(=O)N2 (stereo not given),77.9%,31.6%,67%,37.7%,11.2%,80.3%,34.4%,33%,10.6%,33.7%
COc1cc(-c2n/c(=C\c3c(O)[nH]c4cc(Cl)ccc34)cc3c2=Nc2ccccc2-3)cc(OC)c1OC,45.2%,89.9%,62.3%,23.3%,59.7%,27.2%,54.6%,59.5%,34.5%,58.6%
COc1ccc([C@@H]2[C@@H](Cl)C(=O)N2c2cc(OC)c(OC)c(OC)c2)cc1C,25.3%,53.9%,35.3%,23.3%,9.34% (active),76%,10.2%,23.6%,7.98% (active),-57% (active)
